The source of these data is PubChem BioAssay (NCI).

Common to all, as to test: NCI-60 one-dose screen, 48 h (100 = growth as untreated, 0 = no growth, -100 = all killed)
Holding throughout (conditions): 10 µM unless noted

In assay [1] the test system is HCT-15 colon.
The subject of assay [2] is HT29 colon.
Assay [3] concerns SNB-75 CNS.
For assay [4], the system named is SNB-19 CNS.
The test system of assay [5] is U251 CNS.
Assay [6] deals with PC-3 prostate.
In assay [7] the test system is SK-MEL-5 melanoma.
Assay [8] has as its system UACC-62 melanoma.
Assay [9] deals with LOX IMVI melanoma.
Assay [10] concerns SK-MEL-28 melanoma.
Assay [11] relates to SK-MEL-2 melanoma.
The test system of assay [12] is EKVX NSCLC.
Assay [13] relates to SN12C renal.
Assay [14] has as its system UO-31 renal.
For assay [15], the system named is TK-10 renal.
The test system of assay [16] is ACHN renal.
In assay [17] the test system is CAKI-1 renal.
Assay [18] deals with A498 renal.
In assay [19] the test system is HL-60(TB) leukemia.
For assay [20], the system named is CCRF-CEM leukemia.

“And” between values parts separate entries of the source, which are not always exact repeats. Equal values may be shown once. About 83,000 compounds went through this panel and 20% of them were active in at least one assay; those are over-represented in the sample as a whole.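 How to read the values: 0–100, growth inhibition (40 = 60% inhibited); 0, no net growth; -100 to 0, cell death (-40 = 40% of starting cells died; -100 = all dead).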 Unmarked numbers belong to inactive results. The source made the active and inactive calls. How the source made its calls: active means growth percent below 10; inactive means the rest.

With `C[C@]12CCC(=O)C[C@@H]1CC[C@@H]1[C@@H]2CC[C@]2(C)[C@@H](OC(=O)N(CCCl)N=O)CC[C@@H]12`, the growth in assay [1] is 27.9%; in assay [2], 31.6%; in assay [3], 39.4%; in assay [4] it was 31%; in assay [5], 16.1%; in assay [6] it was 36.3%. The growth was 22.8% in assay [7]; 13.5% in assay [8]; 22.6% in [9]; 63.1% in [10]; 17.7% in assay [11]; 69.9% in [12]. Besides, the growth in assay [13] was 24%; in assay [14], 25.4%; in [15] it was 32.9%; in assay [16] it was 9.18% (active); in [17], 5.32% (active); in assay [18], 43.5%. The growth in assay [19] is -10.5% (active); in assay [20], 14.7%.

On to `C/C(=C\c1ccn(-c2ccc(N)c(C(F)(F)F)c2)n1)[C@@H]1C[C@@H]2O[C@]2(C)CCC[C@H](C)[C@H](O)[C@@H](C)C(=O)C(C)(C)[C@@H](O)CC(=O)O1`, for which the growth was 20% in assay [1]; 13% in [2]; -2.27% (active) in assay [3]; 38% in assay [4]; 26.3% in [5]; 15.7% in assay [6]. Further, the growth in [7] was 21.5%; in [8], 20.7%; in [9], 26.2%; in assay [10], 55.8%; in [11], 45.1%; in assay [12] it was 39.7%. Besides, the growth in assay [13] was 41.3%; in assay [14], 32.7%; in assay [15] it was 52.6%; in assay [16] it was 46.3%; in assay [17], 52.1%; in assay [18], 22.6%. Besides, in assay [20], the growth was 14.3%.

For the compound `O=C(NC1=NCC[Se]1)c1ccccc1O`, the growth in assay [1] is 82%; in assay [2], 92.1%; in assay [3], 67.3%; in assay [4], 68.5%; in assay [5], 44%; in assay [6], 54.9%. The growth in assay [7] is 80.9%; in [8], 76.2%; in [9], 42.9%; in assay [10] it was 61.3%; in [11], 83%; in assay [12], 73%. Moreover, the growth is 68.4% in assay [13]; 17.8% in assay [14]; 56.7% in [15]; 79.8% in assay [16]; 50.8% in assay [17]; 58.8% in assay [19]. Moreover, the growth in assay [20] was 21.8%.

In the case of `CC[C@H](C)[C@H](NC(=O)c1ncccn1)C(=O)N(C)[C@H](C[C@@H](OC(C)=O)c1nc(C(=O)N[C@@H](Cc2ccccc2)C[C@H](C)C(=O)OC)cs1)C(C)C`, the growth in assay [1] is 10.3%; in assay [2], -2.02% (active); in [3], -3.1% (active); in assay [4], 44.1%; in assay [5], 16.7%; in [6], 27.7%. Further, the growth was 21.5% in [7]; 46.9% in [8]; 21.4% in assay [9]; 50.3% in assay [10]; 43.9% in assay [11]; 58.5% in [12]. Moreover, the growth in assay [13] was 45.7%; in [14], 50.5%; in assay [15], 41%; in assay [16], 50.8%; in assay [17], 61%; in assay [18], 28.1%. For the same compound, the growth in [19] was -42.8% (active); in assay [20], 10.4%.

With `CCN1C(=O)CC(=O)N(CC)C1=S`, the growth in assay [1] was 96.4%; in [2] it was 92.1%; in assay [3] it was 72.4%; in [4] it was 101%; in assay [5], 105%; in assay [6], 100%. In addition, the growth is 96.8% in assay [7]; 95.5% in assay [8]; 100% in assay [9]; 105% in [10]; 97% in [11]; 108% in assay [12]. In addition, the growth in assay [13] is 99.3%; in assay [14] it was 91.7%; in assay [15], 105%; in assay [17] it was 76.8%; in assay [18] it was 94.6%; in [19], 68.7%. In assay [20], the growth is 94.8%.

As for `[N-]=[N+]=CC(=O)CCC(=O)C=[N+]=[N-]`, the growth in [1] was 111%; in [2] it was 107%; in [3], 96.6%; in [4] it was 99.6%; in assay [5], 100%; in [6] it was 86%. Besides, the growth is 116% in [7]; 96.5% in assay [8]; 94.9% in assay [9]; 112% in assay [10]; 113% in assay [11]; 105% in assay [12]. For the same compound, the growth in [13] is 107%; in [14], 71.3%; in assay [15], 114%; in assay [17], 97.4%; in assay [18], 110%.

For `C[C@]12CC[C@H](O)C[C@@H]1CC[C@@H]1[C@@H]2CC[C@]2(C)OC(=O)CC[C@@H]12`, the growth in assay [1] is 95.2%; in [2], 79.6%; in assay [3] it was 85.8%; in assay [4] it was 96.6%; in [5], 86.9%; in assay [6] it was 92.5%. Besides, the growth in [7] is 101%; in [8], 93.5%; in assay [9], 97.9%; in assay [10], 105%; in assay [11], 108%; in assay [12], 89%. Besides, the growth in [13] is 96.8%; in [14], 83.1%; in [15], 97.5%; in assay [17] it was 92.8%; in [18] it was 109%; in assay [19] it was 94.4%. In assay [20], the growth is 114%.

For `CC1(C)S[C@H]2CC[C@H]3OC(=O)[C@@H]1N23`, the growth in assay [1] is 106%; in [2], 106%; in assay [3], 90.9%; in assay [4], 101%; in assay [5] it was 115%; in assay [6] it was 87%. Besides, the growth in assay [7] is 111%; in [8] it was 93.4%; in assay [9] it was 103%; in [10] it was 108%; in assay [11], 94.4%; in assay [12], 88.4%. Besides, the growth in assay [13] is 119%; in assay [14], 53.9%; in [15] it was 91.9%; in [16], 114%; in [17], 66.6%; in assay [19], 60.9%. The growth in assay [20] was 82.9%.

On to `CCOC(=O)c1cncn1C(C)c1ccccc1` (stereo unspecified), for which the growth in [1] was 106%; in [2], 95.1%; in [3], 94.3%; in assay [4] it was 106%; in assay [5], 100%; in assay [6], 97.9%. The growth in [7] was 102%; in assay [8] it was 100%; in [9] it was 101%; in [10] it was 114%; in assay [11], 105%; in assay [12] it was 98.2%. Besides, the growth in assay [13] was 102%; in [14] it was 81%; in assay [15] it was 95.2%; in assay [16], 102%; in assay [17] it was 94.6%; in assay [18] it was 134%. Also, the growth in assay [20] is 94.7%.

Regarding `Cc1cc(N(CCCl)CCCl)ccc1C=Nc1ccc(-c2csc(-c3ccccc3)n2)cc1`, the growth was 103% in assay [1]; 112% in assay [2]; 84.6% in assay [3]; 79.4% in assay [4]; 85% in assay [5]; 69.6% in assay [6]. For the same compound, the growth was 80.8% in assay [7]; 58.8% in [8]; 80.2% in assay [9]; 105% in assay [10]; 97.2% in assay [11]; 111% in [12]. The growth in [13] is 64.4%; in assay [14], 59.9%; in assay [15], 113%; in assay [16], 80.5%; in [17], 32.7%; in assay [18] it was 97.7%. Besides, the growth was 49.1% in assay [19] and 46.5% in assay [20].

For `C[Se]/C=C1/C(=O)N(c2c(Cl)cccc2Cl)c2ccccc21`, the growth in [1] was 45.7%; in assay [2] it was 7.79% (active); in [3], -30.8% (active); in assay [4], 32.6%; in assay [5], 25.1%; in assay [6] it was 31.3%. Moreover, the growth was 38.9% in [7]; 27.8% in assay [8]; 17.7% in [9]; 8.1% (active) in [10]; 51.1% in assay [11]; 24% in [12]. The growth in assay [13] is -35.7% (active); in assay [14] it was -96.5% (active); in [15], 11.6%; in assay [16] it was 30.1%; in assay [17], 2.44% (active); in assay [18], 11.5%. Moreover, the growth in assay [19] was -39.7% (active); in assay [20], 10.2%.

Consider `CC/C(Cc1ccccc1)=C(\c1ccc(OCCN2CCCC2)cc1)c1ccc(OC(=O)NCc2ccccc2)cc1`, for which the growth is -11.5% (active) in assay [1]; -42.1% (active) in assay [2]; 57.7% in assay [3]; 54.9% in assay [4]; 12.5% in assay [5]; 47.8% in assay [6]. The growth in assay [7] is 19.3%; in [8], -45.4% (active); in assay [9] it was 49.3%; in [10], -60.3% (active); in assay [11], 95.2%; in [12], 66.9%. In addition, the growth was 54.2% in assay [13]; 84.7% in [15]; 63% in [16]; 87.8% in [17]; -1.94% (active) in assay [19]; 33.7% in [20].

Take `CCCCCCCCCCCCCCCCCCn1cc[n+](C)c1`: the growth is 3.3% (active) and -54.8% (active) in assay [1]; -42.1% (active) and -36.8% (active) in assay [2]; -74.4% (active) and -55.1% (active) in [3]; -47.5% (active) and -68% (active) in assay [4]; -0.673% (active) and -63.9% (active) in assay [5]; -7.74% (active) and -8.63% (active) in assay [6]. For the same compound, the growth is -81.1% (active) and -74.1% (active) in [7]; -70.9% (active) and -82.1% (active) in assay [8]; 0.132% (active) and -52.2% (active) in [9]; -49.4% (active) and -52.8% (active) in [10]; -61.3% (active) and -51.7% (active) in assay [11]; -52.5% (active) and -68.4% (active) in [13]. Also, the growth in assay [14] was -61.4% (active) and -66.1% (active); in [15], -70.2% (active) and -72.4% (active); in [16], -12.4% (active) and -43.5% (active); in assay [17], -67.3% (active) and -78.6% (active); in [18], -50.9% (active) and -44.9% (active); in assay [20] it was 34% and 67.8%.

For `C=CC[PH+](c1ccccc1)c1ccccc1.C=CC[PH+](c1ccccc1)c1ccccc1.[Pt+2].[S-]c1nc2ccccc2[nH]1.[S-]c1nc2ccccc2[nH]1`, the growth in assay [1] is 70%; in assay [2] it was -30.4% (active); in assay [3] it was -64.5% (active); in assay [4] it was 5.65% (active); in [5], -83% (active); in [6] it was 9.47% (active). Also, the growth in assay [7] is -94.9% (active); in assay [8], -48.9% (active); in assay [9], -95% (active); in [10], -47.1% (active); in [11] it was -72.9% (active); in assay [12] it was 33%. Also, the growth is -4.98% (active) in [13]; -12.2% (active) in [15]; 42.3% in assay [16]; 25% in [17]; -16.1% (active) in assay [18]; -20.8% (active) in [19]. In assay [20], the growth is 6.12% (active).
